Unmarked numbers belong to inactive results. Activity calls are given as the source filed them.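 How the source made its calls, unless noted: active means growth inhibition above 50% at the single 2 µM test dose, taken to imply half-maximal potency below 2 µM; inactive means the rest.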
Experiment: antimalarial activity against Dd2 strain (AID 2302);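 further: 0% = DMSO untreated growth and 100% = chloroquine plus artemisinin killed control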
Conditions: P. falciparum Dd2 in RBCs, LDH growth readout, 72 h; at 2 µM; stronger effect = higher value

SMILES | growth inhibition
COc1ccc2nccc(N3CCC(SCCNS(=O)(=O)c4ccc5c(c4)OCCO5)C3)c2n1 (stereo not given) | 87% (active)
CCc1c(CCNCCCCCCNCCc2ccc([N+](=O)[O-])cc2)ccc(OC)c1OC | 2%
CCOC(=O)c1cnc2c(OC)cc(OC)c(Cl)c2c1Nc1ccccc1 | 100% (active)
O=C(Nc1ccc(Cl)cc1)Nc1cccc(CCNCc2ccccc2)c1 | 12%
Nc1nc2c(ncn2OC[C@H]2COP(=O)(O)CO2)c(=O)[nH]1 | 32%
Fc1ccc(Nc2ccnc3cc(-c4cccc(CN5CCCCC5)c4)ccc23)c(Cl)c1 | 58% (active)
COc1ccc(NC(=O)[C@H](CC(C)C)Nc2cc(C)nc(NCCc3cccs3)n2)cc1 | 68% (active)
NC(=O)c1cccc(CNC(=O)NC[C@H]2CN(Cc3ccc(Cl)c(Cl)c3)CCO2)c1 | 65% (active)
O=C(NC1CC1)c1ccc2cc(C(=O)N3Cc4ccccc4C(c4ccccc4)C3)ccc2c1 (stereo not given) | 64% (active)
O=C(Nc1ccc(OC2CCN(Cc3ccc(F)cc3)CC2)c(Cl)c1)c1ccsc1 | 90% (active)
CN(C)Cc1cc(Nc2ccnc3cc(Cl)ccc23)ccc1O | 100% (active)
O=C(Cc1ccc(NC(=O)c2ccc(O)c(-c3ccc(Cl)c(Cl)c3)c2)cc1)NCc1cccc(C(F)(F)F)c1 | 28%
COc1ccc(CNC2CCN(C)CC2)cc1-c1ccc(S(=O)(=O)NCc2ccccc2)cc1 | 99% (active)
CC(C)=CCc1c(-c2ccc(O)cc2O)oc2c3c(cc(O)c2c1=O)OC(C)(C)C=C3 | 8%
COc1ccc2ncc(F)c(NC(=O)C3CCC(NCc4cc5cc(F)cc(F)c5[nH]4)CC3)c2n1 (stereo not given) | 15%
O=C(NCc1cccs1)[C@H](Cc1ccccc1)Nc1ccnc(NCCc2ccc(F)cc2)n1 | 52% (active)
CCc1ccc(NC(=O)c2ccc(CN3CCCN(CC4CCCCC4)CC3)cc2)cc1 | 48%
O=C(NCc1ccc(F)cc1)Nc1ccc(-c2cccc(-c3nc4ccc(C(F)(F)F)cc4[nH]3)c2)cc1 | 92% (active)
Cc1nc2ccc(NC(=O)c3cc(S(=O)(=O)N(C)C)ccc3Cl)cc2s1 | 77% (active)
Cc1cc(N[C@@H](Cc2ccccc2)C(=O)NCCOc2ccccc2)nc(NCCc2ccc(F)cc2)n1 | 86% (active)

SMILES | growth inhibition
COc1c(C(=O)NC2CCN(Cc3ccccc3)C2)cnc2ccccc12 (stereo not given) | 12%
O=C(c1cccc(-c2cccc(-c3nc4ccccc4[nH]3)c2)c1)N1CCCCC1CN1CCC(O)C1 (stereo not given) | 56% (active)
Cc1cc(F)ccc1Nc1nc(N(C)c2ccccc2)c2cccc(OCCO)c2n1 | 94% (active)
CCC(C)(C)n1c(C)cc2c3c(N)nc(N)nc3ccc21 | 85% (active)
Nc1cccc(CNCc2ccc(-c3cccc(-c4nc5ccc(F)cc5[nH]4)c3)cc2)c1 | 94% (active)
CN(C)Cc1c(O)ccc2[nH]c(-c3ccc(F)cc3F)nc12 | 17%
CO/C(=C/C=C/c1cc2cc(Cl)c(Cl)cc2[nH]1)C(=O)NC1CC(C)(C)N(C)C(C)(C)C1 | 85% (active)
O=C(Nc1cccc(Cl)c1Cl)N1CCc2cc3nccc(N4CCN5CCC[C@H]5C4)c3cc21 | 100% (active)
N#Cc1ccc(N(CCOC(=O)c2ccc(Br)s2)Cc2ccccc2C(F)(F)F)cc1C(F)(F)F | 48%
Clc1cc(Nc2ncnc3sc(C#Cc4ncc[nH]4)cc23)ccc1OCc1ccccn1 | 6%
COc1ccc2nccc([C@@H](O)CN3CCC(NCCOc4ccccc4C(F)(F)F)CC3)c2c1 | 95% (active)
Cc1onc(-c2ccccc2Cl)c1C(=O)Nc1cc(Cl)c(Cl)cc1Cl | 57% (active)
COc1ccc(C(=O)Nc2ccc3nc(N4CCCCC4)cc(C)c3c2)cc1[N+](=O)[O-] | 7%
CCCCCCNc1cc(C)nc2ccc(OC)cc12 | 94% (active)
COc1ccc(CN2CCCN(Cc3cccc(NC(=O)c4ccc(Cl)c(Cl)c4)c3)CC2)cc1 | 19%
CC1=C(C(=O)OCCOCc2ccccc2)C(c2ccccc2C(F)(F)F)C(C(=O)OCCOCc2ccccc2)=C(C)N1 | 87% (active)
CCOC(=O)c1ccc(N=C2SC(=Cc3cc(Br)ccc3O)C(=O)N2C)cc1 | 96% (active)
O=S(=O)(Nc1cccc(CCN2CCCCC2CCN2CCCC2)c1)c1ccc(Oc2ccccc2)cc1 (stereo not given) | 1%
O=C(NCc1ccc(Cl)c(Cl)c1)[C@H]1CNCCN1C(=O)c1ccccc1 | 4%
N#Cc1cccc(NC(=O)Nc2cccc(-c3cccc(-c4nc5ccc(C(F)(F)F)cc5[nH]4)c3)c2)c1 | 99% (active)

Experiment: human hepatoma cell viability loss – ATP luminescence, cytotoxicity control for P. falciparum antimalarial project, primary screen (AID 2303;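 active means inhibition above 50%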;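 further: 0% = DMSO wells and 100% = digitonin-killed cells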)
Conditions: HepG2 viability, 24-48 h, at 10 µM, stronger effect = higher value

SMILES | inhibition
COc1ccc2nccc(N3CCC(SCCNS(=O)(=O)c4ccc5c(c4)OCCO5)C3)c2n1 (stereo not given) | 36%
CCc1c(CCNCCCCCCNCCc2ccc([N+](=O)[O-])cc2)ccc(OC)c1OC | 35%
CCOC(=O)c1cnc2c(OC)cc(OC)c(Cl)c2c1Nc1ccccc1 | 13%
O=C(Nc1ccc(Cl)cc1)Nc1cccc(CCNCc2ccccc2)c1 | 16%
Nc1nc2c(ncn2OC[C@H]2COP(=O)(O)CO2)c(=O)[nH]1 | 1%
Fc1ccc(Nc2ccnc3cc(-c4cccc(CN5CCCCC5)c4)ccc23)c(Cl)c1 | 3%
COc1ccc(NC(=O)[C@H](CC(C)C)Nc2cc(C)nc(NCCc3cccs3)n2)cc1 | 5%
NC(=O)c1cccc(CNC(=O)NC[C@H]2CN(Cc3ccc(Cl)c(Cl)c3)CCO2)c1 | -3%
O=C(NC1CC1)c1ccc2cc(C(=O)N3Cc4ccccc4C(c4ccccc4)C3)ccc2c1 (stereo not given) | -2%
O=C(Nc1ccc(OC2CCN(Cc3ccc(F)cc3)CC2)c(Cl)c1)c1ccsc1 | 5%
CN(C)Cc1cc(Nc2ccnc3cc(Cl)ccc23)ccc1O | 36%
O=C(Cc1ccc(NC(=O)c2ccc(O)c(-c3ccc(Cl)c(Cl)c3)c2)cc1)NCc1cccc(C(F)(F)F)c1 | -7%
COc1ccc(CNC2CCN(C)CC2)cc1-c1ccc(S(=O)(=O)NCc2ccccc2)cc1 | 56% (active)
CC(C)=CCc1c(-c2ccc(O)cc2O)oc2c3c(cc(O)c2c1=O)OC(C)(C)C=C3 | 1%
COc1ccc2ncc(F)c(NC(=O)C3CCC(NCc4cc5cc(F)cc(F)c5[nH]4)CC3)c2n1 (stereo not given) | 18%
O=C(NCc1cccs1)[C@H](Cc1ccccc1)Nc1ccnc(NCCc2ccc(F)cc2)n1 | 1%
CCc1ccc(NC(=O)c2ccc(CN3CCCN(CC4CCCCC4)CC3)cc2)cc1 | 48%
O=C(NCc1ccc(F)cc1)Nc1ccc(-c2cccc(-c3nc4ccc(C(F)(F)F)cc4[nH]3)c2)cc1 | 41%
Cc1nc2ccc(NC(=O)c3cc(S(=O)(=O)N(C)C)ccc3Cl)cc2s1 | 20%
Cc1cc(N[C@@H](Cc2ccccc2)C(=O)NCCOc2ccccc2)nc(NCCc2ccc(F)cc2)n1 | 5%

SMILES | inhibition
COc1c(C(=O)NC2CCN(Cc3ccccc3)C2)cnc2ccccc12 (stereo not given) | 2%
O=C(c1cccc(-c2cccc(-c3nc4ccccc4[nH]3)c2)c1)N1CCCCC1CN1CCC(O)C1 (stereo not given) | 66% (active)
Cc1cc(F)ccc1Nc1nc(N(C)c2ccccc2)c2cccc(OCCO)c2n1 | 34%
CCC(C)(C)n1c(C)cc2c3c(N)nc(N)nc3ccc21 | 69% (active)
Nc1cccc(CNCc2ccc(-c3cccc(-c4nc5ccc(F)cc5[nH]4)c3)cc2)c1 | 36%
CN(C)Cc1c(O)ccc2[nH]c(-c3ccc(F)cc3F)nc12 | 4%
CO/C(=C/C=C/c1cc2cc(Cl)c(Cl)cc2[nH]1)C(=O)NC1CC(C)(C)N(C)C(C)(C)C1 | 58% (active)
O=C(Nc1cccc(Cl)c1Cl)N1CCc2cc3nccc(N4CCN5CCC[C@H]5C4)c3cc21 | 9%
N#Cc1ccc(N(CCOC(=O)c2ccc(Br)s2)Cc2ccccc2C(F)(F)F)cc1C(F)(F)F | 8%
Clc1cc(Nc2ncnc3sc(C#Cc4ncc[nH]4)cc23)ccc1OCc1ccccn1 | 10%
COc1ccc2nccc([C@@H](O)CN3CCC(NCCOc4ccccc4C(F)(F)F)CC3)c2c1 | 2%
Cc1onc(-c2ccccc2Cl)c1C(=O)Nc1cc(Cl)c(Cl)cc1Cl | 3%
COc1ccc(C(=O)Nc2ccc3nc(N4CCCCC4)cc(C)c3c2)cc1[N+](=O)[O-] | 17%
CCCCCCNc1cc(C)nc2ccc(OC)cc12 | 19%
COc1ccc(CN2CCCN(Cc3cccc(NC(=O)c4ccc(Cl)c(Cl)c4)c3)CC2)cc1 | 38%
CC1=C(C(=O)OCCOCc2ccccc2)C(c2ccccc2C(F)(F)F)C(C(=O)OCCOCc2ccccc2)=C(C)N1 | -7%
CCOC(=O)c1ccc(N=C2SC(=Cc3cc(Br)ccc3O)C(=O)N2C)cc1 | -3%
O=S(=O)(Nc1cccc(CCN2CCCCC2CCN2CCCC2)c1)c1ccc(Oc2ccccc2)cc1 (stereo not given) | 52% (active)
O=C(NCc1ccc(Cl)c(Cl)c1)[C@H]1CNCCN1C(=O)c1ccccc1 | -5%
N#Cc1cccc(NC(=O)Nc2cccc(-c3cccc(-c4nc5ccc(C(F)(F)F)cc5[nH]4)c3)c2)c1 | 74% (active)
